Laboratory results: PubChem BioAssay
Values without a mark were called inactive. The rule behind the calls is not given here.

Target: Pantothenate synthetase (Mycobacterium tuberculosis (strain ATCC 25618 / H37Rv)) (UniProt P9WIL5)
Test: Recombinant Mtb pantothenate synthetase (PanC) inhibitors, coupled enzyme, confirmatory (AID 375);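 note: 0% = full reaction with vehicle and 100% = no enzyme background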
Conditions: coupled enzyme assay; at 10 µM, hits give high values

Pantothenate synthetase (Mycobacterium tuberculosis (strain ATCC 25618 / H37Rv)), sequence (P9WIL5 whole entry, looked up): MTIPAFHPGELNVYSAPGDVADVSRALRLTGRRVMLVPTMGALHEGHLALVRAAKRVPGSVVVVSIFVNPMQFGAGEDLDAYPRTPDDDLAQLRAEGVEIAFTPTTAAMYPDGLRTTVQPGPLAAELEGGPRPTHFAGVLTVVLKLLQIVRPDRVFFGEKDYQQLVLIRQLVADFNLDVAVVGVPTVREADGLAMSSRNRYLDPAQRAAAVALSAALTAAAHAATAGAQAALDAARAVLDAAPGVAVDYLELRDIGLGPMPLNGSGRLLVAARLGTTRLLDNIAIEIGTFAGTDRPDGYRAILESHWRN

SMILES | inhibition [%]
Cc1cc(C)nc(N(C#N)CC(=O)N2CCC(C(N)=O)CC2)n1 | 1
CCOC(=O)c1cc2sc(C)cc2n1C(C)C(=O)OCC (centres undefined) | 11
O=C(CCn1c(=O)oc2ccccc21)NCCN1CCc2ccccc2C1 | 0
CC1Oc2ccccc2N(CC(=O)NCc2cccs2)C1=O (centres undefined) | 0
Cc1oc(-c2ccccc2F)nc1CS(=O)(=O)CC(=O)N1CCCCCC1 | 1
COC(=O)c1ccc2c(=O)n(CC3CCCO3)c(=S)[nH]c2c1 (centres undefined) | 0
CCOC(=O)c1c(C)[nH]c(C(=O)CSc2nc3ccccc3o2)c1C | 0
Oc1ccc(N2CCN(C(c3cccnc3)c3nnnn3Cc3ccccc3)CC2)cc1 (centres undefined) | 0
Cn1cccc1Cc1nnc(SCC(=O)N2CCOCC2)n1-c1ccc(F)cc1 | 0
COc1ccc(NC(=O)CN(c2ccc(C)cc2)S(C)(=O)=O)c(OC)c1 | 4
Cc1nc(SCC(=O)c2c[nH]c3ccccc23)n[nH]1 | 4
O=C(CSc1nnc(Cc2ccccc2)n1C1CCCCC1)N1CCOCC1 | 3
CCn1c(=O)cc(SCC(=O)Nc2cccnc2)c2ccccc21 | 0
COC(=O)c1ccc(NC(=O)C2C3CCC(C3)C2C(=O)O)cc1 (centres undefined) | 0
CCCc1nnc(SCC(=O)N2CCOCC2)n1Cc1ccco1 | 0
CCCS(=O)(=O)N1CCCC(C(=O)NC(C)c2ccc3c(c2)OCCO3)C1 (centres undefined) | 3
COc1ccc(-c2nc3cc(NC(=O)Cc4ccc(OC)c(OC)c4)ccc3o2)cc1 | 0
CCCCn1nnnc1SCC(=O)Nc1cccc(C)n1 | 1
CCCNS(=O)(=O)c1ccc(OCC(=O)NCc2ccco2)cc1 | 2
COc1cc(Nc2cc(C)nc3ncnn23)cc(OC)c1OC | 0

SMILES | inhibition [%]
CC(=O)c1ccc2c3c(cccc13)C(=O)N(c1c(C)nn(C)c1C)C2=O | 0
CCOc1ccc(-c2cn(S(=O)(=O)c3cccc4nsnc34)nc2N)cc1 | 0
O=C(O)c1cccnc1Nc1cccc(C(F)(F)F)c1 | 0
CC1=C(C(=O)Nc2ccccc2)C(c2cccs2)C(C#N)=C(SCC#N)N1 (centres undefined) | 5
CN(C)c1nc(N(C)C)nc(N(C)C)n1 | 2
CC1CN(S(=O)(=O)c2ccc(Cl)c(C(F)(F)F)c2)CC(C)O1 (centres undefined) | 0
Cc1nn(C)cc1C1C2=C(CC(C)(C)CC2=O)OC2=C1C(=O)CC(C)(C)C2 | 0
CCCOC(=O)CSc1nc(N)c(C#N)c(CC)c1C#N | 8
CCOC(=O)N1CCN(C(=O)C2c3cc(OC)c(OC)cc3C(=O)N3CCc4ccccc4C23)CC1 (centres undefined) | 4
O=C1CC(N2CCOCC2)C(=O)N1c1ccc2c(c1)OCO2 (centres undefined) | 1
c1ccc(-c2cc3c(nn2)CCc2nonc2-3)cc1 | 0
Cc1ccc(CSC2=NCCN2C(=O)c2ccco2)cc1 | 0
CC(C)[C@H](NC(=O)OC(C)(C)C)c1nnc(SCc2cccc(F)c2)o1 | 1
CCn1nnnc1SCC(=O)Nc1nc(-c2cccs2)cs1 | 0
CCc1cc(=O)n2[nH]c(C)c(-c3ccccc3OC)c2n1 | 4
COc1cc2c(C#N)c(N3CCOCC3)nc(N)c2c(N)n1 | 0
CCSC(SCC)[C@H](O)[C@@H](O)[C@H](O)[C@H](O)CO | 2
Cc1ccccc1CN1CCNC1=O | 0
COCCCNC(=O)c1c(N)n(-c2cccc(S(N)(=O)=O)c2)c2nc3ccccc3nc12 | 2
